Inconclusive results are not listed. Calls of active or inactive are those of the source. Calls come from the whole dose curve; as a rule, active = well fitted curve in the direction sought with a large enough effect; inconclusive = small, poorly fitted or top-dose-only effect, or another doubt; inactive = no such curve, though single readings can be large; an effect the other way counts as inactive or inconclusive.
What was measured:
[1] = target: Phospholipid hydroperoxide glutathione peroxidase GPX4 (Homo sapiens) (UniProt P36969); assay: Primary qHTS Assay for Inhibitors of Recombinant Selenoprotein Glutathione Peroxidase 4 (GPX4) (AID 1845192); note: nearly all actives have a fitted effect of over 65% in size; for activity change, negative = inhibition: series mostly up to about 50 µM; % is set by controls: 0 for no effect and ±100 for the full control effect
Procedure, shortened: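 qHTS, GR-coupled: GPX4 200 nM + cpd 30 min RT → GSH 1 mM, NADPH 0.5 mM, GR 100 nM → CHP 0.5 mM start; fluor 340/450 at t0 and t15 min; no-enzyme wells as control.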

[2] = target: Luciferin 4-monooxygenase (Photinus pyralis) (UniProt P08659); assay: Primary firefly luciferase (FLuc) qHTS assay for identification of artifact compounds. (AID 1845220); note: nearly all actives have a fitted effect of over 60% in size;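 for activity change, negative = inhibition: series mostly up to about 54 µM; plate controls were DMSO vehicle for no effect and no enzyme for full effect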
Procedure, shortened: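 Reaction readout was CCD-imaged luminescence, taken 5 min after adding 10 nM purified firefly enzyme to compound-treated wells holding 10 uM luciferin and ATP in pH 7.6 buffer.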

[3] = Primary fluorescence-based thiol-reactive (MSTI) qHTS assay for identification of artifact compounds. (AID 1845221); note: nearly all actives have a fitted effect of over 65% in size; note: potency is the fitted concentration of half-maximal effect;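 for activity change, negative = thiol reactive: series mostly up to about 54 µM; thiol-reactive compounds lower the probe fluorescence signal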
Procedure, shortened: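 Probe: MSTI 4 uM, PBS pH 7.4, 2% DMSO. Incubation 1 h, RT, light-protected. Readout fluorescence 525/598 nm.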

[4] = test system: Nanoluciferase (engineered Oplophorus gracilirostris luciferase); assay: Primary Nanoluciferase (NLuc) qHTS assay for identification of artifact compounds. (AID 1845222);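 note: NLuc secreted into diluted conditioned medium of S16 cells; series mostly up to about 54 µM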
Procedure, shortened: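 Concentration-response data were obtained by luminescence after 5 min with Nano-Glo substrate at 1:100. The enzyme was diluted S16 NLuc-expressing cell medium, preincubated with compound for 15 min at RT. Curves were fitted with a 4-parameter Hill model.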

[5] = Primary redox qHTS assay for identification of artifact compounds. (AID 1845223);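 note: 0% = DMSO and 100% = reference compound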
Procedure, shortened: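 Redox-cycling detection via DTT (250 uM final) oxidation coupled to Amplex Red (25 uM)/HRP (250 mU/mL) in HBSS. 15 min preincubation plus 30 min after DTT, room temperature. Ex/Em 525/598 nm; 4-parameter Hill fit against DMSO and 10 uM DA3003.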

Chain of Phospholipid hydroperoxide glutathione peroxidase GPX4 (Homo sapiens) (P36969 whole entry, looked up): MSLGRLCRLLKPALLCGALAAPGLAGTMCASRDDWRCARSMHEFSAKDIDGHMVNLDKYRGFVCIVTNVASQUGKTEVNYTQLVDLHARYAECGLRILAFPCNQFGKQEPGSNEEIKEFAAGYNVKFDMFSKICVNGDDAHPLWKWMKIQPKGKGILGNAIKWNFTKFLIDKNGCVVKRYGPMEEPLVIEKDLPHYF

CC1(C)CC[C@]2(C(=O)O)CC[C@]3(C)C(=CCC4[C@@]5(C)C[C@@H](O)[C@H](O)C(C)(C)C5CC[C@]43C)C2C1 (stereo not given in full)
inactive: Potency [1] | Potency [2] | Potency [3] | Potency [4] | Potency [5]

COC(=O)[C@H](O)[C@H]1C(C)(C)[C@H](OC(=O)C(C)C)[C@@]2(O)C(=O)[C@]1(C)C1CC[C@]3(C)C(CC(=O)O[C@H]3c3ccoc3)[C@]13O[C@@H]32 (stereo not given in full)
inactive: Potency [1] | Potency [2] | Potency [3] | Potency [4] | Potency [5]

N=c1nc2n(cc1F)C1OC(CO)C(O)C1O2 (stereo not given)
inactive: Potency [1] | Potency [2] | Potency [3] | Potency [4] | Potency [5]

CC1=C(C(=O)O)/C(=C\CO[C@@H]2O[C@H](CO)[C@@H](O)[C@H](O)[C@H]2O)C(OC(=O)/C=C/c2ccc(O)cc2)C1 (stereo not given in full)
active: Potency [3] 4.62 µM
inactive: Potency [1] | Potency [2] | Potency [4] | Potency [5]

C[C@H](Oc1ccc(S(C)(=O)=O)cc1C(=O)N1CCN(c2ncc(C(F)(F)F)cc2F)CC1)C(F)(F)F
inactive: Potency [1] | Potency [2] | Potency [3] | Potency [4] | Potency [5]

CC(=O)O[C@@H]1[C@@H](OC(=O)/C=C/c2ccccc2)[C@@H](OC(C)=O)[C@H](O[C@H]2[C@@H]3C=CO[C@@H](O[C@@H]4O[C@H](CO)[C@@H](O)[C@H](O)[C@H]4O)[C@@H]3[C@@]3(CO)O[C@@H]23)O[C@H]1C
inactive: Potency [1] | Potency [2] | Potency [3] | Potency [4] | Potency [5]

FC(F)(F)c1ccc(Nc2nc(-c3c(C(F)(F)F)nc4ccccn34)cs2)cc1
inactive: Potency [1] | Potency [2] | Potency [3] | Potency [4] | Potency [5]

CC(=O)N[C@@H](C(=O)O[C@H]1CCC(C)(C)[C@@H]2CCC3=C(COC3=O)[C@@]12C)C(C)C
inactive: Potency [1] | Potency [2] | Potency [3] | Potency [4] | Potency [5]

COc1cc(Nc2nc3ccccc3nc2NS(=O)(=O)c2ccc(NC(=O)c3ccc(OC)c(C)c3)cc2)cc(OC)c1
active: Potency [3] 1.68 µM
inactive: Potency [1] | Potency [2] | Potency [4] | Potency [5]

C[C@@H]1O[C@@H](O[C@H]2[C@H](O[C@H]3[C@H](O[C@H]4CC[C@@]5(C)C(CC[C@]6(C)C5CC=C5[C@@H]7CC(C)(C)CC[C@]7(C(=O)O[C@@H]7O[C@H](CO)[C@@H](O[C@@H]8O[C@@H](C)[C@H](O)[C@@H](O)[C@H]8O)[C@H](O)[C@H]7O)CC[C@]56C)C4(C)C)OC[C@H](O)[C@@H]3O)O[C@H](CO)[C@@H](O)[C@@H]2O)[C@H](O)[C@H](O)[C@H]1O (stereo not given in full)
inactive: activity change, negative = inhibition [1] 0.115% [at 9.73 µM] | outcome [2] inactive [at 11.6 µM] | activity change, negative = thiol reactive [3] 125% [at 11.5 µM] | activity, negative = inhibition [4] 4.91% [at 11.6 µM] | redox activity (% of DA3003) [5] 19.8% [at 11.5 µM]

COC(C(=O)N1Cc2[nH]nc(NC(=O)c3ccc(N4CCN(C)CC4)cc3)c2C1)c1ccccc1 (stereo not given)
inactive: Potency [1] | Potency [2] | Potency [3] | Potency [4] | Potency [5]

CC(=O)O[C@@H]1[C@H](O[C@@H]2O[C@@H](CO)[C@H](O)[C@H]2O)[C@@H](O[C@@H]2O[C@@H](C)[C@H](O[C@@H]3OC[C@@H](O)[C@H](O)[C@H]3O)[C@@H](O)[C@H]2O)[C@H](OC(=O)[C@]23CCC(C)(C)C[C@H]2C2=CCC4[C@@]5(C)CC[C@H](O[C@@H]6O[C@H](C(=O)O)[C@@H](O)[C@H](O)[C@H]6O[C@@H]6O[C@H](CO)[C@H](O)[C@H](O)[C@H]6O)[C@@](C)(C=O)C5CC[C@@]4(C)[C@]2(C)CC3)O[C@@H]1C (stereo not given in full)
inactive: activity change, negative = inhibition [1] 2.32% [at 9.73 µM] | activity change, negative = inhibition [2] 4.46% [at 11.6 µM] | activity change, negative = thiol reactive [3] 321% [at 11.5 µM] | activity, negative = inhibition [4] 0% [at 11.6 µM] | redox activity (% of DA3003) [5] 1.35% [at 11.5 µM]

CC(C)(C)NS(=O)(=O)c1cncc(-c2cc(F)c3nc(N)nn3c2)c1
inactive: Potency [1] | Potency [2] | Potency [3] | Potency [4] | Potency [5]

N#Cc1cnc2cnc(NCc3cccnc3)cc2c1Nc1ccc(F)c(Cl)c1
inactive: Potency [1] | Potency [2] | Potency [3] | Potency [4] | Potency [5]

CCCN1CCC(c2cccc(S(C)(=O)=O)c2)CC1
inactive: Potency [1] | Potency [2] | Potency [3] | Potency [4] | Potency [5]

CN(C)CCn1cc(S(=O)(=O)c2cccc(F)c2)c2cccnc21
inactive: Potency [1] | Potency [2] | Potency [3] | Potency [4] | Potency [5]

CC(=O)C12OC(C)(C)OC1CC1C3CCC4=CC(=O)C=CC4(C)C3(F)C(O)CC12C (stereo not given)
inactive: Potency [1] | Potency [2] | Potency [3] | Potency [4] | Potency [5]

CC1(C)CC[C@]2(C(=O)O)[C@H](O)C[C@]3(C)C(=CCC4[C@@]5(C)CC[C@H](O[C@@H]6O[C@H](CO[C@@H]7OC[C@H](O)[C@H](O)[C@H]7O[C@@H]7OC[C@@H](O)[C@H](O)[C@H]7O)[C@@H](O)[C@H](O)[C@H]6O[C@@H]6O[C@H](CO)[C@@H](O)[C@H](O)[C@H]6O)C(C)(C)C5CC[C@]43C)[C@@H]2C1 (stereo not given in full)
inactive: Potency [1] | activity change, negative = inhibition [2] 0.747% [at 11.6 µM] | activity change, negative = thiol reactive [3] 242% [at 11.5 µM] | activity, negative = inhibition [4] 3.21% [at 11.6 µM] | redox activity (% of DA3003) [5] 15.6% [at 11.5 µM]

C/C=C/c1cc(OC)c2c(c1)[C@@H](C)[C@@H](c1ccc(O)c(OC)c1)O2
inactive: Potency [1] | Potency [2] | Potency [3] | Potency [4] | Potency [5]

CNS(=O)(=O)CC1CCC(N(C)c2ncnc3[nH]ccc23)CC1 (stereo not given)
inactive: Potency [1] | Potency [2] | Potency [3] | Potency [4] | Potency [5]

CC(=O)OC1C(=O)C2(C)C(O)CC3OCC3(OC(C)=O)C2C(OC(=O)c2ccccc2)C2(O)CC(OC(=O)C(O)C(NC(=O)c3ccccc3)c3ccccc3)C(C)=C1C2(C)C (stereo not given)
inactive: Potency [1] | Potency [2] | Potency [3] | Potency [4] | Potency [5]
